Where “and” joins values, the source holds several entries; their conditions need not be identical. Identical values can stand only once. Records with an inconclusive call do not appear. Calls of active or inactive are those of the source. Rule for the calls: active = hit-call score of the fitted dose curve at least 0.9, where 1 is the maximum; inconclusive = response in the unintended direction; inactive = score below 0.9.
Tests used:
[1] = biological target: human Peripheral-type Benzodiazepine Receptor (PBR), TSPO (gene 706) (UniProt P30536); test: NVS_MP_hPBR: NovaScreen (NVS) Membrane Protein Assay for human Peripheral-type Benzodiazepine Receptor (PBR) (AID 2283331);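 note: hits reduce radioligand binding relative to DMSO baseline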
Sequence of human Peripheral-type Benzodiazepine Receptor (PBR), TSPO (gene 706) (P30536 whole entry, looked up): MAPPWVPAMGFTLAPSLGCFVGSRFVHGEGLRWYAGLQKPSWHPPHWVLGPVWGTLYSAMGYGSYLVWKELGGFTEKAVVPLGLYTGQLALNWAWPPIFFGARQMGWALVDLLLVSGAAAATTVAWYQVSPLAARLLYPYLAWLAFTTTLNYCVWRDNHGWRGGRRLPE
In short: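 Scintillation counts of filter-bound radioligand served as read-out after 1 h chemical dosing of human colonic membrane preparations. Activity was scored as signal loss against DMSO; initial duplicates at 25 uM, confirmatory concentration series afterward.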

[2] = biological target: rat Gamma-Aminobutyric Acid Type B Receptor (GABBR), Gabbr1 (gene 81657) (UniProt Q9Z0U4); test: NVS_GPCR_rGABBR: NovaScreen (NVS) G Protein-Coupled Receptor Assay for rat Gamma-Aminobutyric Acid Type B Receptor (GABBR) (AID 2283301)
Sequence of rat Gamma-Aminobutyric Acid Type B Receptor (GABBR), Gabbr1 (gene 81657) (Q9Z0U4 whole entry, looked up): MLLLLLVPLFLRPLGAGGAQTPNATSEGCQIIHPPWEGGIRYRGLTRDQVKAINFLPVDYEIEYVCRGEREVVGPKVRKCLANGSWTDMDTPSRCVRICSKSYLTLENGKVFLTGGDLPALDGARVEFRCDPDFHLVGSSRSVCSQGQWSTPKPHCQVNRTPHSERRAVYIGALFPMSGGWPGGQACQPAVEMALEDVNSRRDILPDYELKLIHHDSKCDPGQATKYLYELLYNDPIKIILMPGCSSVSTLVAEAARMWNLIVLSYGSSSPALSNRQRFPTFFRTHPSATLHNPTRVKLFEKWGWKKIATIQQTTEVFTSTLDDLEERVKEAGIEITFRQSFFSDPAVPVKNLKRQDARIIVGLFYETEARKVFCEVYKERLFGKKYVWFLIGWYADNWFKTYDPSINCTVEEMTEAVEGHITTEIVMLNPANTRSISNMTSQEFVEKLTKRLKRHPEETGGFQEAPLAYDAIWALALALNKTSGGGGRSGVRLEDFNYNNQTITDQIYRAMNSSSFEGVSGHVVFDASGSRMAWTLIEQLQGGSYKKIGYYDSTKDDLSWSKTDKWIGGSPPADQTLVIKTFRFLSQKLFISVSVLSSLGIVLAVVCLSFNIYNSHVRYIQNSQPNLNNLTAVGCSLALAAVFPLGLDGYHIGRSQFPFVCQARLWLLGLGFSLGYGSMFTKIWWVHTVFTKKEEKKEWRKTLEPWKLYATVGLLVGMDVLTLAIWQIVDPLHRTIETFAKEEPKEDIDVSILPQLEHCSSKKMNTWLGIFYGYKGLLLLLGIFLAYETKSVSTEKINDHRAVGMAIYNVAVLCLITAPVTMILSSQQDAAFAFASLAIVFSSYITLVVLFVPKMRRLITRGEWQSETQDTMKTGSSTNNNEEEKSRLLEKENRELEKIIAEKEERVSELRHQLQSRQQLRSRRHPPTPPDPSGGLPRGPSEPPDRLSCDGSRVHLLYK
In short: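 Radioligand displacement on rat cortical membranes, 1 h, filter-based scintillation counting. Primary screen at 25 uM in duplicate; compounds passing threshold re-tested in concentration-response up to 50 uM; loss of binding fitted against DMSO.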

[3] = biological target: bovine Gamma-Aminobutyric Acid Type A Receptor BDZ, alpha 1 site (GABARa1), GABRA1 (gene 780973) (UniProt P08219); test: NVS_LGIC_bGABARa1: NovaScreen (NVS) Ligand-Gated Ion Channel Assay for bovine Gamma-Aminobutyric Acid Type A Receptor BDZ, alpha 1 site (GABARa1) (AID 2283321)
Sequence of bovine Gamma-Aminobutyric Acid Type A Receptor BDZ, alpha 1 site (GABARa1), GABRA1 (gene 780973) (P08219 whole entry, looked up): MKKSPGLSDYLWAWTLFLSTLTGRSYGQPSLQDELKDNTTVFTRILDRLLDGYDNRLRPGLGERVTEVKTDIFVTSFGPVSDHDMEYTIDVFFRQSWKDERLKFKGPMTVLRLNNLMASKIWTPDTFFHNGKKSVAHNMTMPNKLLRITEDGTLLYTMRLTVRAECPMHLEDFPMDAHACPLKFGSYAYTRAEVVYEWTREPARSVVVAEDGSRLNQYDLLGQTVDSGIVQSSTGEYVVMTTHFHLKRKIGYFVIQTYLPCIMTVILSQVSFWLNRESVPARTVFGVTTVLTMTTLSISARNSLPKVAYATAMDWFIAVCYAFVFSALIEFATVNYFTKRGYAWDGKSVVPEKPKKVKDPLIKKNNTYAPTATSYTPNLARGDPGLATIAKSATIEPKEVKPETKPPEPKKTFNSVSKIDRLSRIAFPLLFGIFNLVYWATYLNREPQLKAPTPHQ
In short: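 Radioligand competition binding on bovine cortical membranes, 0.75 h, filter-based scintillation counting. Primary single concentration 25 uM in duplicate; actives rerun in concentration-response to 50 uM max. Loss of signal fitted versus DMSO.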

[4] = biological target: rat Gamma-Aminobutyric Acid Type A Receptor, Non-Selective (GABAR-NonSelective), Gabra1 (gene 29705) (UniProt P62813); test: NVS_LGIC_rGABAR_NonSelective: NovaScreen (NVS) Ligand-Gated Ion Channel Assay for rat Gamma-Aminobutyric Acid Type A Receptor, Non-Selective (GABAR-NonSelective) (AID 2283326)
Sequence of rat Gamma-Aminobutyric Acid Type A Receptor, Non-Selective (GABAR-NonSelective), Gabra1 (gene 29705) (P62813 whole entry, looked up): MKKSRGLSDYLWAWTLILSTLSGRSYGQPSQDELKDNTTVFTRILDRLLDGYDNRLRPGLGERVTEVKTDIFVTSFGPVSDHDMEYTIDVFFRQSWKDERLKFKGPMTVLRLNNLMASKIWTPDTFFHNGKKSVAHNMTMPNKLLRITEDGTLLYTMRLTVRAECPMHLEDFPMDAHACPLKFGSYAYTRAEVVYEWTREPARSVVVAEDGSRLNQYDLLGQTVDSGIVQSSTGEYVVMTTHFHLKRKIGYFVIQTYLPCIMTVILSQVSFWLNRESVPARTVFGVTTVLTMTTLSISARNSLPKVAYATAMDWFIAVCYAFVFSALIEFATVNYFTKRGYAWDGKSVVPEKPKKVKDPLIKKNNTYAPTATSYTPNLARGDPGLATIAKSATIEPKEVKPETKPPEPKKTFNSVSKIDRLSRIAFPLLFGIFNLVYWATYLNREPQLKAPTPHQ
In short: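 Radioligand displacement on rat whole-brain extract, 1 h, filter scintillation readout; signal loss fitted versus DMSO. Primary screen in duplicate at 25 uM; hits (e.g. ≥30% inhibition) retested in concentration-response up to 50 uM.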

[5] = biological target: rat Thyrotropin Releasing Hormone Receptor (TRH), Trhr (gene 25570) (UniProt Q01717); test: NVS_GPCR_rTRH: NovaScreen (NVS) G Protein-Coupled Receptor Assay for rat Thyrotropin Releasing Hormone Receptor (TRH) (AID 2283329);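 note: hit means lower bound tracer signal versus DMSO baseline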
Sequence of rat Thyrotropin Releasing Hormone Receptor (TRH), Trhr (gene 25570) (Q01717 whole entry, looked up): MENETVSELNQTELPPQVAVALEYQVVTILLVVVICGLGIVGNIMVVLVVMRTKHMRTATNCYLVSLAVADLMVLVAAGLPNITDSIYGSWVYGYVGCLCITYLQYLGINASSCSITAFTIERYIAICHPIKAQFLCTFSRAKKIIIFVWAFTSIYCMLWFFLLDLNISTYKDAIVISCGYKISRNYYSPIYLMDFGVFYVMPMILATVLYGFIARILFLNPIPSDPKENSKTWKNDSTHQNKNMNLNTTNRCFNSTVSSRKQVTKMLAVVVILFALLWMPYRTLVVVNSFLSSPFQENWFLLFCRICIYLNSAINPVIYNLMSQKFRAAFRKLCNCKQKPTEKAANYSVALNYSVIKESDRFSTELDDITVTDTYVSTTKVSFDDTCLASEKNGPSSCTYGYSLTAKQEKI
In short: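 Rat forebrain membrane prep, radioligand displacement, filter scintillation readout at 4 h. Single conc 25 uM, duplicate; actives retested as concentration series. DMSO = negative control/baseline.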

[6] = biological target: rat Oxytocin Receptor (OXT), Oxtr (gene 25342) (UniProt P70536); test: NVS_GPCR_rOXT: NovaScreen (NVS) G Protein-Coupled Receptor Assay for rat Oxytocin Receptor (OXT) (AID 2283330)
Sequence of rat Oxytocin Receptor (OXT), Oxtr (gene 25342) (P70536 whole entry, looked up): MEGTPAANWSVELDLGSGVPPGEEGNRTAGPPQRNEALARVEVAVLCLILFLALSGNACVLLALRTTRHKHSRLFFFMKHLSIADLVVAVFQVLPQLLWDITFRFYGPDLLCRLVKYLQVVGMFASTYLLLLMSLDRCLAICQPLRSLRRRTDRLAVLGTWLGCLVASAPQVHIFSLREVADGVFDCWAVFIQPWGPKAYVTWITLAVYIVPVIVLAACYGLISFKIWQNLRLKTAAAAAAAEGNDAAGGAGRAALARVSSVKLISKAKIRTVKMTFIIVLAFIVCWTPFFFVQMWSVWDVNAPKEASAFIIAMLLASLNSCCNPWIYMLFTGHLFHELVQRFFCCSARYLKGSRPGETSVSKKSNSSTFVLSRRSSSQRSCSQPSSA
In short: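 Radioligand displacement on rat uterine membranes, 1 h incubation, filter-based scintillation counting. Chemicals were screened in duplicate at 25 uM, and those passing threshold were retested in concentration-response up to 50 uM. Loss of binding was fitted versus DMSO.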

[7] = biological target: rat Adrenergic Receptor, Alpha 2 (Adra2), Non-selective Binding, Adra2a (gene 25083) (UniProt P22909); test: NVS_GPCR_rAdra2_NonSelective: NovaScreen (NVS) G Protein-Coupled Receptor Assay for rat Adrenergic Receptor, Alpha 2 (Adra2), Non-selective Binding (AID 2283299)
Sequence of rat Adrenergic Receptor, Alpha 2 (Adra2), Non-selective Binding, Adra2a (gene 25083) (P22909 whole entry, looked up): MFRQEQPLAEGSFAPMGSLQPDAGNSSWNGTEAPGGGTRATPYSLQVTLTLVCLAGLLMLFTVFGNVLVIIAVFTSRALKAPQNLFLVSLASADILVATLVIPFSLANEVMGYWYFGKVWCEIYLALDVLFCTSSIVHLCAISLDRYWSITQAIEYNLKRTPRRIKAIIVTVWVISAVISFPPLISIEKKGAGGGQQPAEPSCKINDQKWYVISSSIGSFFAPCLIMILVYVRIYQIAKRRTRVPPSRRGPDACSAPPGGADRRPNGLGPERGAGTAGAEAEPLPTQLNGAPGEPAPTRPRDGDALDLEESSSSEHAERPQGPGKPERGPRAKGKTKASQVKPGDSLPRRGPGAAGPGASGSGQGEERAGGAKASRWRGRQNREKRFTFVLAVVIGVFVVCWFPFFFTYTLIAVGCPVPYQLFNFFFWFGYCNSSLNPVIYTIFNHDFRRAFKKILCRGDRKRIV
In short: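 Rat cortical membranes, radioligand competitive displacement read by filter-based scintillation counting 1.25 hours after dosing. Primary screen in duplicate at 25 uM; actives followed up in concentration series.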

[8] = biological target: human Constitutive Androstane Receptor (CAR), NR1I3 (gene 9970) (UniProt Q14994); test: NVS_NR_hCAR_Agonist: NovaScreen (NVS) Nuclear Receptor Binding Assay for human Constitutive Androstane Receptor Agonism (CAR) (AID 2283328)
Sequence of human Constitutive Androstane Receptor (CAR), NR1I3 (gene 9970) (Q14994 whole entry, looked up): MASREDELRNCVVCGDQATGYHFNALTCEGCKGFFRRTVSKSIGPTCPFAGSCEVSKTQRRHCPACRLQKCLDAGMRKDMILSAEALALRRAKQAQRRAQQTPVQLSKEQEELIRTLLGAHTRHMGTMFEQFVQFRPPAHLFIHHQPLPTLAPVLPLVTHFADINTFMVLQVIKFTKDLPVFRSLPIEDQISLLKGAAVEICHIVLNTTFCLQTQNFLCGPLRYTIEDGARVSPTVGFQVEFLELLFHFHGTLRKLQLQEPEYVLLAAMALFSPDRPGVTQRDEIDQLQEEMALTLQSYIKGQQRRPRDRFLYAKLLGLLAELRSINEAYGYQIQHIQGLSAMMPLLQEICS
In short: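 Cell-free TR-FRET binding readout with extracted human CAR protein, read 1 h after dosing. Gain of signal fitted against DMSO baseline. Single-concentration duplicates at 25 uM, then concentration-response up to 50 uM for actives.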

[9] = biological target: Sodium channel protein type 1 subunit alpha (Rattus norvegicus) (UniProt P04774); test: NVS_IC_rNaCh_site2: NovaScreen (NVS) Ion Channel Assay for rat Sodium Channel, Site 2 (NaCh) (AID 2283322);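 note: hit means loss of radioligand binding signal relative to DMSO so AC50 marks displacement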
In short: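 Membranes: rat forebrain. Format: competitive radioligand displacement, filter separation, scintillation readout, 1 h exposure. Primary screen in duplicate at 25 uM; actives retested in concentration series.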

[10] = biological target: Adra2b (gene 24174) (UniProt P19328); test: NVS_GPCR_rmAdra2B: NovaScreen (NVS) G Protein-Coupled Receptor Assay for hybird cells Adrenergic, Alpha 2B Receptor (Adra2B) (AID 2283306)
In short: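 Radioligand filter-binding assay on membrane proteins from neuroglioma/blastoma hybrid cells (rodent), 1 h after dosing; scintillation counting, loss of signal vs DMSO. Primary screen in duplicate at 25 uM, actives then run in concentration series.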

[11] = biological target: Voltage-dependent N-type calcium channel subunit alpha-1B (Rattus norvegicus) (UniProt Q02294); test: NVS_IC_rCaChN: NovaScreen (NVS) Ion Channel Assay for rat Calcium Channel, Type N (CaChN) (AID 2283317)
[12] = biological target: rat Corticotropin Releasing Factor Receptor (CRF), Crhr1 (gene 58959) (UniProt P35353); test: NVS_GPCR_rCRF: NovaScreen (NVS) G Protein-Coupled Receptor Assay for rat Corticotropin Releasing Factor Receptor (CRF) (AID 2283300)
In short: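 Rat cortical membranes used as receptor source in a radioligand competitive displacement binding assay; scintillation read 2 h after dosing. Primary screen run in duplicate at 25 uM; loss of signal versus DMSO baseline indicates binding.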

[13] = biological target: rat Glutamate, NMDA Agonist Site (GluNMDA), Grin1 (gene 24408) (UniProt P35439); test: NVS_LGIC_rGluNMDA_Agonist: NovaScreen (NVS) Ligand-Gated Ion Channel Assay for rat Glutamate, NMDA Agonist Site (GluNMDA) (AID 2283327)
In short: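 Rat forebrain membranes, radioligand binding in the agonist-site protocol; 1 h after dosing; filter-based scintillation counting. Single-concentration duplicate screen at 25 uM, then concentration-response up to 50 uM for actives; gain-of-signal vs DMSO.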

[14] = biological target: rat Opioid Receptor, Non-selective Sodium (Na+) Binding, Oprm1 (gene 25601) (UniProt P33535); test: NVS_GPCR_rOpiate_NonSelectiveNa: NovaScreen (NVS) G Protein-Coupled Receptor Assay for rat Opioid Receptor, Non-selective Sodium (Na+) Binding (AID 2283311)
In short: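 Rat forebrain membranes, radioligand displacement with filter scintillation counting, 1.5 h incubation. Screened in duplicate at 25 µM; hits then run in concentration-response up to 50 µM; loss of binding fitted versus DMSO.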

[15] = biological target: rat Neonicotinoid receptor (NNR), Chrna7 (gene 25302) (UniProt Q05941); test: NVS_LGIC_rNNR_BungSens: NovaScreen (NVS) Ligand-Gated Ion Channel Assay for rat Neonicotinoid receptor (NNR) (AID 2283315)
Sequence of rat Neonicotinoid receptor (NNR), Chrna7 (gene 25302) (Q05941 whole entry, looked up): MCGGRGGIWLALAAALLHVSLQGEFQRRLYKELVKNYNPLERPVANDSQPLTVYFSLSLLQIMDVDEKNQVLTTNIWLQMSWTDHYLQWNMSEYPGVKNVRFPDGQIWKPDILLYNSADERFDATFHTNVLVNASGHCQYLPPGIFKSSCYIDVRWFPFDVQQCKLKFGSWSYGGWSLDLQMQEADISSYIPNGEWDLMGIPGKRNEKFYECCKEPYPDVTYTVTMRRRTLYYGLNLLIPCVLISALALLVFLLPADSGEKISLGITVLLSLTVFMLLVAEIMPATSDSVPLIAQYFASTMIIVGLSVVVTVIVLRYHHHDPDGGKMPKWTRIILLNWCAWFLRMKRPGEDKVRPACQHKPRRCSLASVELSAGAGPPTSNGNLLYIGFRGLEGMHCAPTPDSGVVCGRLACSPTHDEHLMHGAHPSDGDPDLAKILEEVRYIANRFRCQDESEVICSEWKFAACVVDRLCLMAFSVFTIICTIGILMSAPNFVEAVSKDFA
In short: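 Radioligand displacement binding on rat cortical membranes, 2.5 h incubation, filtration and scintillation counting. Loss of specific binding fitted relative to DMSO.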

[16] = biological target: bovine Gamma-Aminobutyric Acid Type A Receptor BDZ, alpha 5 site (GABARa5), GABRA5 (gene 523515) (UniProt Q08E50); test: NVS_LGIC_bGABARa5: NovaScreen (NVS) Ligand-Gated Ion Channel Assay for bovine Gamma-Aminobutyric Acid Type A Receptor BDZ, alpha 5 site (GABARa5) (AID 2283323)
Sequence of bovine Gamma-Aminobutyric Acid Type A Receptor BDZ, alpha 5 site (GABARa5), GABRA5 (gene 523515) (Q08E50 whole entry, looked up): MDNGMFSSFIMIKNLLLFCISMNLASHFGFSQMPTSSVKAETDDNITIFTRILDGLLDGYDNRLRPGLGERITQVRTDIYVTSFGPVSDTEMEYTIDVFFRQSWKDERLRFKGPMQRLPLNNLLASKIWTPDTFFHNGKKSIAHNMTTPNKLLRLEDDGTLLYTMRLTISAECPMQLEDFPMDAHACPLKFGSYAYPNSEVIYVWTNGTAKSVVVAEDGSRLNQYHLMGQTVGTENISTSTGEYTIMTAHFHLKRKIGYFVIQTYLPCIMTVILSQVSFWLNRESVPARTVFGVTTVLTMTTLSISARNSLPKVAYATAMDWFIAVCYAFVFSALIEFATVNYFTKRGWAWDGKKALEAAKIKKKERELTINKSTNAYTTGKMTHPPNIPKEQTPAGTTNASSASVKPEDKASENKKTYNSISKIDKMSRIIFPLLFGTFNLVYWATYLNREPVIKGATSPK
In short: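 Radioligand competitive displacement binding on bovine hippocampal membranes, read 1 hr after dosing by filter-based scintillation counting. Primary screen at 25 uM in duplicate; actives (e.g. ≥30% inhibition) then run in concentration-response up to 50 uM.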

[17] = test system: NCBI gene 24521; test: NVS_IC_rKATPCh: NovaScreen (NVS) Ion Channel Assay for rat Potassium Channel, ATP-Sensitive (KATPCh) (AID 2283319)
In short: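 Rat cortical membranes; radioligand binding at ATP-sensitive K channel site, filter-based scintillation counting 2 h after dosing. Single-point duplicate screen at 25 uM, hits rerun in concentration-response up to 50 uM; loss of signal versus DMSO.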

[18] = biological target: human Serotonin, 5-Hydroxytryptamine Receptor 3 (5HT3), HTR3A (gene 3359) (UniProt P46098); test: NVS_LGIC_h5HT3: NovaScreen (NVS) Ligand-Gated Ion Channel Assay for human Serotonin, 5-Hydroxytryptamine Receptor 3 (5HT3) (AID 2283325)
In short: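 Radioligand displacement binding to human 5-HT3 from HEK293 membranes, read by filter-based scintillation counting after 1 h. Screen at 25 uM in duplicate; chemicals passing threshold were retested in concentration-response up to 50 uM.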

[19] = test system: rat Adrenergic, Alpha 1B Receptor (Adra1B), gene 24173; test: NVS_GPCR_rAdra1B: NovaScreen (NVS) G Protein-Coupled Receptor Assay for rat Adrenergic, Alpha 1B Receptor (Adra1B) (AID 2283297)
In short: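 Rat liver membranes, radioligand displacement with filter-based scintillation detection, 1 h incubation. Primary screen in duplicate at 25 uM; actives retested in concentration series; activity relative to DMSO.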

[20] = biological target: rat Neurotensin Receptor (NTS), Ntsr1 (gene 366274) (UniProt P20789); test: NVS_GPCR_rNTS: NovaScreen (NVS) G Protein-Coupled Receptor Assay for rat Neurotensin Receptor (NTS) (AID 2283308)
In short: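 Rat forebrain membranes; radioligand binding with competitive displacement, read by filter-based scintillation counting 1 h after dosing. Primary screen in duplicate at 25 uM; actives (e.g., 30% inhibition) rerun in concentration-response up to 50 uM, loss-of-signal versus DMSO.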

Compound: Cc1ccc2c(c1N)C(=O)c1ccccc1C2=O
- AC50 [1]: 13.9 µM (active)

Compound: CCC1(c2ccccc2)C(=O)N=C(O)NC1=O (stereo unspecified)
- outcome [2]: inactive
- outcome [3]: inactive
- outcome [4]: inactive

Compound: CCCCCCCc1ccc(O)cc1
- outcome [5]: inactive

Compound: O=P1(N(CCCl)CCCl)NCCCO1 (stereo unspecified)
- outcome [6]: inactive

Compound: CC(C)Nc1ccc(Nc2ccccc2)cc1
- AC50 [7]: 25 µM (active)

Compound: c1ccc2c(c1)Nc1ccccc1S2
- outcome [8]: inactive

Compound: CCC(C)(C)c1ccc(O)cc1
- AC50 [9]: 41.5 µM (active)
- outcome [1]: inactive

Compound: O=P(Oc1ccccc1)(Oc1ccccc1)Oc1ccccc1
- outcome [10]: inactive
- AC50 [1]: 2.61 µM (active)

Compound: c1ccc2c(c1)sc1ccccc12
- outcome [5]: inactive

Compound: O=C(CBr)OCc1ccccc1
- outcome [5]: inactive

Compound: C=CC(=O)OCC(CC)(COC(=O)C=C)COC(=O)C=C
- AC50 [1]: 17.2 µM (active)

Compound: ClC1=C(Cl)C2(Cl)C3C(Cl)C(Cl)CC3C1(Cl)C2(Cl)Cl (stereo unspecified)
- outcome [11]: inactive

Compound: N#Cc1c(-c2ccc(Cl)cc2)[nH]c(C(F)(F)F)c1Br
- AC50 [1]: 0.122 µM (active)

Compound: CC(C)(C)c1ccc(O)cc1
- outcome [1]: inactive

Compound: CC(C)(C)c1ccccc1OP(=O)(Oc1ccccc1)Oc1ccccc1
- outcome [9]: inactive
- AC50 [1]: 1.16 µM (active)

Compound: CCCCC(CC)COP(=O)(Oc1ccccc1)Oc1ccccc1 (stereo unspecified)
- outcome [7]: inactive
- outcome [5]: inactive
- AC50 [1]: 10.9 µM (active)

Compound: CCOP(=S)(OCC)SCS(=O)(=O)CC
- outcome [9]: inactive
- AC50 [1]: 25 µM (active)

Compound: CC(Cc1ccc(OCC(=O)O)cc1)NCC(O)c1csc(C(F)(F)F)n1 (stereo unspecified)
- outcome [12]: inactive
- outcome [2]: inactive
- outcome [13]: inactive

Compound: O=P(OCC(Br)CBr)(OCC(Br)CBr)OCC(Br)CBr (stereo unspecified)
- AC50 [1]: 1.25 µM (active) and 139 nM (active)

Compound: CO/N=C(/C(=O)OC)c1ccccc1COc1ccccc1C
- AC50 [1]: 2.76 µM (active)

Compound: c1cc2c3c(cccc3c1)CC2
- AC50 [4]: 1.7 µM (active)

Compound: FC(F)(F)c1ccc(Cl)cc1
- outcome [5]: inactive

Compound: CCOP(=S)(NC(C)C)Oc1ccccc1C(=O)OC(C)C (stereo unspecified)
- AC50 [1]: 9.3 µM (active)

Compound: COC(N)=O
- outcome [5]: inactive

Compound: Nc1ccc2ccccc2c1
- AC50 [1]: 6.61 µM (active)

Compound: Nc1cc2c3c(c1)C(c1ccccc1)=N[C@@H](NC(=O)c1cccnc1)C(=O)N3CC2
- outcome [14]: inactive
- outcome [15]: inactive
- outcome [3]: inactive
- outcome [16]: inactive

Compound: CCCCOCCOP(=O)(OCCOCCCC)OCCOCCCC
- outcome [9]: inactive
- AC50 [1]: 7.98 µM (active) and 6.27 µM (active)

Compound: CSC(C)(C)C=NO
- outcome [15]: inactive
- outcome [9]: inactive
- outcome [16]: inactive
- outcome [6]: inactive

Compound: CCOS(=O)(=O)OCC
- outcome [4]: inactive

Compound: Cc1cc(C)c(C(=O)P(=O)(c2ccccc2)c2ccccc2)c(C)c1
- outcome [15]: inactive
- outcome [9]: inactive
- AC50 [1]: 3.55 µM (active)

Compound: CCOP(=S)(OCC)SCn1nnc2ccccc2c1=O
- AC50 [1]: 11.2 µM (active)

Compound: CC(C)(C)N(NC(=O)c1ccc(Cl)cc1)C(=O)c1ccccc1
- outcome [5]: inactive

Compound: O=S1(=O)OCC2C(CO1)C1(Cl)C(Cl)=C(Cl)C2(Cl)C1(Cl)Cl (stereo unspecified)
- outcome [5]: inactive

Compound: N#Cc1ccc(O)cc1
- AC50 [9]: 41.3 µM (active)

Compound: OCC1CO1 (stereo unspecified)
- outcome [17]: inactive

Compound: c1ccc(OP(Oc2ccccc2)Oc2ccccc2)cc1
- AC50 [1]: 17.6 µM (active)

Compound: CCOP(=S)(Oc1ccc([N+](=O)[O-])cc1)c1ccccc1 (stereo unspecified)
- outcome [1]: inactive

Compound: Nc1ccc(Cl)cc1
- outcome [18]: inactive

Compound: Oc1ccc(I)cc1
- AC50 [9]: 7.01 µM (active)
- outcome [1]: inactive

Compound: CCCCN(CCCC)SN(C)C(=O)Oc1cccc2c1OC(C)(C)C2
- outcome [19]: inactive
- outcome [20]: inactive

Reference: PubChem BioAssay (EPA / NIEHS)
